From PubChem BioAssay (NCATS)
Values joined by “and” are separate entries in the source; they are usually repeats but may differ in a detail not shown here. Identical values can stand only once. Results filed as inconclusive are left out. Active and inactive are the calls of the source. Unless noted, calls follow the shape of the dose curve; as a rule, active = well fitted curve in the direction sought with a large enough effect; inconclusive = small, poorly fitted or top-dose-only effect, or another doubt; inactive = no such curve, though single readings can be large; an effect the other way counts as inactive or inconclusive.

How the values were obtained:
[1] = qHTS for Activators of Parkin Expression: LOPAC Validation Assay (FLuc Reporter) (AID 720573; also: potency is read from the fitted curve at half-maximal effect)
Method in brief: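 FLuc signal from Parkin-promoter coincidence reporter neuronal cells, normalized to DMSO and positive control (100%). Cells (1,500/well) pre-incubated 24 h, then exposed to LOPAC compounds in 7-point dose response for 24 h at 37 C, 5% CO2.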

[2] = target: T1, Hexokinase-4 (Homo sapiens) + Glucokinase regulatory protein (Homo sapiens) (UniProt P35557+Q14397); assay: qHTS assay for inhibitors of recombinant human GCK-GKRP interaction: Diaphorase-coupled assay (AID 743205)
T1 sequence (P35557 whole entry, looked up): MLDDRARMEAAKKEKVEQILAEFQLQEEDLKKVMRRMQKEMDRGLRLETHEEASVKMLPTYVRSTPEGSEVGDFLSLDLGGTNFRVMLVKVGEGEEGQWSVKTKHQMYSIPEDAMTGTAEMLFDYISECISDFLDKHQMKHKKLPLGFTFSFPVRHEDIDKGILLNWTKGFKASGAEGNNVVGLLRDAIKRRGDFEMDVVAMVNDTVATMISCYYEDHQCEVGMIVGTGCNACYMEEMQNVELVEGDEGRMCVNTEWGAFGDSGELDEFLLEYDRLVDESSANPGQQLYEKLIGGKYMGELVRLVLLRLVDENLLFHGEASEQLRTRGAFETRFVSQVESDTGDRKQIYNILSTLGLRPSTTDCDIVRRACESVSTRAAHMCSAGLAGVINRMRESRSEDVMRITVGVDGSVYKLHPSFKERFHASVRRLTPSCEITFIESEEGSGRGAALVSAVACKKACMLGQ
T1 sequence (Q14397 whole entry, looked up): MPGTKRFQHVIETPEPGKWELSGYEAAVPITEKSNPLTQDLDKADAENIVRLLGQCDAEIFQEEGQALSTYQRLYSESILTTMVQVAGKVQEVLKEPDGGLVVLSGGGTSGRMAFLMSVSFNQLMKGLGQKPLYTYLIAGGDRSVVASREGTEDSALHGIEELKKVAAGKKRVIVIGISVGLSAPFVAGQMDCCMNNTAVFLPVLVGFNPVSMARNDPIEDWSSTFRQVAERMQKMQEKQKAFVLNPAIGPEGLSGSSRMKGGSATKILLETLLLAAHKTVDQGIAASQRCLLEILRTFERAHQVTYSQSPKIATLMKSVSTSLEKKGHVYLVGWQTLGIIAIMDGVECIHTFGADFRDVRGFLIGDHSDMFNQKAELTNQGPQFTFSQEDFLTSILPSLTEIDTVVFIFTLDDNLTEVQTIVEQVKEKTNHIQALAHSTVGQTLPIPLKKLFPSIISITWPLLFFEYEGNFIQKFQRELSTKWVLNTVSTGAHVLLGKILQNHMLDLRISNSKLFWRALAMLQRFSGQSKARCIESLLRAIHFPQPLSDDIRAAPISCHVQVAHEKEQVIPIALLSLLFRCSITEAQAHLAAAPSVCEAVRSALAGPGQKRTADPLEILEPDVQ
Method in brief: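 A kinetic fluorescence read (Ex 525/Em 590 nm, every minute for 30 minutes) tracked resorufin from a G6PDH-diaphorase coupled GCK reaction. It contained 10 nM GST-GCK, 10 nM FLAG-GKRP, 5 mM glucose, 0.4 mM ATP in Hepes pH 7.6. Normalized to with/without-enzyme DMSO controls.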

[3] = target: T1, Hexokinase-4 (Homo sapiens) + Glucokinase regulatory protein (Homo sapiens); assay: qHTS assay for inhibitors of recombinant human GCK-GKRP interaction: ADP-Glo assay (AID 743206);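 also: plate controls were DMSO plus enzyme for no effect and no enzyme for full effect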
Method in brief: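 Pin-transferred compounds meet a 15 nM GST-GCK/15 nM FLAG-GKRP/2 uM S6P mix (dispense concentrations). ATP is then added to 0.4 mM final with 5 mM glucose, and the reaction runs 60 min at room temperature. ADP is quantified luminescently.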

[4] = target: T1, Hexokinase-4 (Homo sapiens) + Glucokinase regulatory protein (Homo sapiens); assay: qHTS assay for inhibitors of recombinant human GCK-GKRP interaction: HTRF assay (AID 743207);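 also: 0% = DMSO with GCK present and -100% = DMSO wells lacking GCK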
Method in brief: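 After 60 min equilibration at room temperature with anti-FLAG XL665 and anti-GST antibodies, FRET ratio (665/615 nm, excitation 320 nm) was read. Proteins: GST-GCK and FLAG-GKRP, each 5 nM, plus 2 uM S6P, pH 7.1 buffer; GCK-free wells define minimum signal.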

[5] = qHTS Assay for Identifying Gametocytocidal Compounds (AID 743244); also: potency is read from the fitted curve at half-maximal effect;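 as to max response: % is scaled to controls: 0 for no effect and ±100 for the full control effect; actives lower the fluorescent signal which means gametocytes are killed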; details: P. falciparum 3D7 stage III-V gametocytes, alamarBlue, 72 h; max response: stronger effect = lower value
Method in brief: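 3D7 gametocytes, stages III–V, 20,000/well; cpd 72 h, 37 °C/5% CO2; + alamarBlue 24 h; fluor. Ex 525/Em 598.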

[6] = qHTS profiling for inhibitors of Plasmodium falciparum (3D7) proliferation (AID 743322; call rule not given here;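 also: infected erythrocytes exposed to compound for 72 h before lysis; 100% = DMSO vehicle wells and 0% = 0.29 µM artemisinin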); details: P. falciparum 3D7 proliferation; at 28.7 µM (top of the series) unless noted
Method in brief: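 Parasite DNA was quantified by SYBR Green I fluorescence (ex 485, em 535 nm) after overnight lysis in saponin/Triton buffer at room temperature. Cultures at 0.3% parasitemia and 2.5% hematocrit were first exposed to compound for 72 h at 37 C; signals were normalised to artemisinin (0.29 uM) and vehicle wells.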

[7] = qHTS profiling for inhibitors of Plasmodium falciparum (DD2) proliferation (AID 743323; call rule not given here); details: lower = more inhibition; at 28.7 µM (top of the series) unless noted
Method in brief: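 Parasite proliferation measured via DNA-dye fluorescence, as uninfected erythrocytes lack DNA. Cultures at 0.3% parasitemia and 2.5% hematocrit incubated 72 h with compound; signal scaled between vehicle and 0.29 uM artemisinin wells.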

[8] = qHTS assay for small molecule agonists of the antioxidant response element (ARE) signaling pathway measured by Nrf2-dependant transcriptional activity - cell viability counter screen (AID 720653; active = well fitted curve in the direction sought with a large enough effect in the repeat runs; an effect the other way counts as inactive or inconclusive; also: % is scaled to controls: 0 for no effect and ±100 for the full control effect); details: ARE-bla HepG2 viability, CellTiter-Glo ATP luminescence, 16 h; max response: stronger effect = lower value
Method in brief: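 Cytotoxicity counter screen: intracellular ATP quantified by CellTiter-Glo luminescence in the same ARE-bla HepG2 plates, after 16 h compound exposure and a 2 h beta-lactamase substrate step.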

[9] = qHTS assay for cell viability of the p53RE-bla HCT-116 cell line (AID 743292); also: % is scaled to controls: 0 for no effect and ±100 for the full control effect; nearly all actives have a fitted effect of over 55% in size
Method in brief: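 ATP-based luminescence, 16 h compound exposure at 37 C, p53RE-bla HCT-116 cells at 4,000/well.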

COC(=O)c1c(C)[nH]c(C)c1C(=O)c1ccccc1Cc1ccccc1
inactive: Potency [1] | outcome [2] | Potency [3] | Potency [4] | max response [5] -0.767%

CC(C)CC(NP(=O)(O)O[C@@H]1O[C@@H](C)[C@H](O)[C@@H](O)[C@H]1O)C(=O)NC(Cc1c[nH]c2ccccc12)C(=O)O (some centres undefined)
inactive: Potency [1] | outcome [2] | Potency [3] | max response [5] 18.7%

CC(C)NC[C@@H](O)c1ccc(O)c(O)c1
inactive: Potency [1] | outcome [2] | Potency [3] | max response [5] 19.2%

CN1CC(=O)N/C1=N/C(=O)Nc1cccc(Cl)c1
106%: activity, percent of control [7]
102%: remaining parasite growth % (stronger effect = lower value) [6]
inactive: Potency [1] | outcome [2] | Potency [3] | Potency [4] | max response [5] 11.6% and 35.9%

COc1cc(OC)c(/C=C2/C(=O)Nc3ccccc32)c(OC)c1
inactive: Potency [1] | outcome [2] | Potency [3] | Potency [4] | max response [5] 33.5%

CC12C(=O)OC(=O)C1(C)C1CCC2O1 (centres undefined)
inactive: Potency [1] | outcome [2] | Potency [3] | Potency [4] | max response [5] 3.18%

NCCCCCCCCCCN
inactive: Potency [1] | outcome [2] | Potency [3] | Potency [4] | max response [5] 2.17%

Nc1ncnc2c1ncn2[C@@H]1O[C@H](COP(=O)(O)OP(=O)(O)OP(=O)(O)OP(=O)(O)OC[C@@H]2O[C@H](n3cnc4c(N)ncnc43)[C@@H](O)[C@H]2O)[C@@H](O)[C@H]1O
inactive: Potency [1] | outcome [2] | Potency [3] | Potency [4] | max response [5] 11.9%

CN1CCc2ccccc2Cc2[nH]c3ccccc3c2CC1
inactive: Potency [1] | outcome [2] | Potency [3] | max response [5] -0.861%

CNC(=O)[C@H]1O[C@@H](n2cnc3c(NCc4cccc(I)c4)ncnc32)[C@H](O)[C@@H]1O
inactive: Potency [1] | outcome [2] | Potency [3] | Potency [4] | max response [5] 55.6%

Nc1nc(SCc2ccc([N+](=O)[O-])cc2)c2ncn([C@@H]3O[C@H](CO)[C@@H](O)[C@H]3O)c2n1
inactive: Potency [1] | outcome [2] | Potency [3] | max response [5] 22.6%

CC1OC1P(=O)(O)O (centres undefined)
inactive: Potency [1] | outcome [2] | Potency [3] | max response [5] -9.6%

OC[C@H]1O[C@@H](n2cnc3c(NC4CCCC4)ncnc32)[C@H](O)[C@@H]1O
inactive: Potency [1] | outcome [2] | Potency [3] | Potency [4] | max response [5] -3.53%

CCN1/C(=C/C(C)=O)Sc2ccc(OC)cc21
inactive: Potency [1] | outcome [2] | Potency [3] | Potency [4] | max response [5] 22.2%

NC(=O)C(=O)O
inactive: Potency [1] | outcome [2] | Potency [3] | Potency [4] | max response [5] 24.1%

Cn1c(=O)c2[nH]c(-c3ccccc3)nc2n(C)c1=O
inactive: Potency [1] | outcome [2] | Potency [3] | max response [5] 16.2%

Cc1cc(NC2CCCCC2)nc(-n2nc(C)cc2C)n1
inactive: Potency [1] | outcome [2] | Potency [3]
active: Potency [5] 1.18 µM

CCC1C(=O)OCC1Cc1cncn1C (centres undefined)
inactive: Potency [1] | outcome [2] | Potency [3] | Potency [4] | max response [5] -1.02% and -1.03% and -9.17%

CCc1c(C(=O)NCCc2ccc(N3CCCCC3)cc2)[nH]c2ccc(Cl)cc12
inactive: Potency [1] | outcome [2] | Potency [3] | max response [5] 11.6%

CC(=O)N[C@H](C(=O)O)C(C)(C)SN=O
inactive: Potency [1] | outcome [2] | Potency [3] | max response [5] 7.76%

NCCCS(=O)(=O)O
inactive: Potency [1] | outcome [2] | Potency [3] | max response [5] 2.49%

CC(=O)SCC[N+](C)(C)C
inactive: Potency [1] | outcome [2] | Potency [3] | Potency [4] | max response [5] 9.88%

COC1=C(OC)C(=O)c2ccccc2C1=O
inactive: Potency [1] | outcome [2] | Potency [3] | Potency [4]
active: Potency [5] 3.98 µM

O=C1C(SCCO)=C(SCCO)C(=O)c2ccccc21
inactive: Potency [1] | outcome [2] | Potency [3]
active: Potency [5] 1.41 µM

O=C1/C(=C/c2ccsc2)CC/C1=C\c1cccs1
active: Potency [1] 18.4 µM
inactive: outcome [2] | Potency [3] | Potency [4] | max response [5] 30.3%

CN1CCc2cccc3c2C1Cc1ccc(O)c(O)c1-3 (centres undefined)
inactive: Potency [1] | outcome [2] | Potency [3]
active: Potency [5] 0.562 µM

COc1cc(/C=C/C(=O)CC(=O)/C=C/c2ccc(O)c(OC)c2)ccc1O
inactive: max response [8] -2.44%

Nc1ccc([N+](=O)[O-])cc1O
inactive: max response [8] -6.11% and -12.4% | max response [5] -2.68% | Potency [9]
